From PubChem BioAssay AID1159580 (chemical genetic matrix, 2015)
Out of some 5,500 compounds screened, about 2,000 (36%) were called active. Another 18% or so got no clear call; they are omitted. No stated cut-off is given here; in the data, active means normalized growth mostly below about 0.91 (no sharp cut-off); inconclusive means no clear call, values can overlap the other calls; inactive means mostly above about 0.92. Some of the results follow.

Experiment: chemical genetic growth profiling, strain panel (AID 1159580);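 further: tested at 20 µM; growth read once vehicle control cultures reached saturation at 30 °C; 1 = growth at the plate median or of vehicle wells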
Conditions: growth OD

Measured: normalized growth

CCCCCCCCCCc1ccc(-c2ccccc2)cc1
inactive: S. cerevisiae deletion strains, locus YAL013W, strain DEP1, stronger effect = lower value 0.982 | S. cerevisiae deletion strains, locus YBR229C, strain ROT2, stronger effect = lower value 1.01 | S. cerevisiae deletion strains, locus YDL101C, strain DUN1, stronger effect = lower value 0.99 | S. cerevisiae deletion strains, locus YDR150W, strain NUM1, stronger effect = lower value 0.976 | S. cerevisiae deletion strains, locus YEL061C, strain CIN8, stronger effect = lower value 0.988 | S. cerevisiae deletion strains, locus YGR078C, strain PAC10, stronger effect = lower value 0.988 | S. cerevisiae deletion strains, locus YHR030C, strain SLT2, stronger effect = lower value 0.769 | S. cerevisiae deletion strains, locus YHR087W, strain rtc3, stronger effect = lower value 1.09 | S. cerevisiae deletion strains, locus YJL187C, strain SWE1, stronger effect = lower value 1.01 | S. cerevisiae deletion strains, locus YJR043C, strain POL32, stronger effect = lower value 0.992 | S. cerevisiae deletion strains, locus YJR075W, strain HOC1, stronger effect = lower value 0.989 | S. cerevisiae deletion strains, locus YLR039C, strain RIC1, stronger effect = lower value 0.992 | S. cerevisiae deletion strains, locus YLR058C, strain SHM2 (second series), stronger effect = lower value 1.01 | S. cerevisiae deletion strains, locus YLR085C, strain ARP6, stronger effect = lower value 0.845 | S. cerevisiae deletion strains, locus YLR262C, strain YPT6, stronger effect = lower value 0.941 | S. cerevisiae deletion strains, locus YML094W, strain GIM5, stronger effect = lower value 0.97 | S. cerevisiae deletion strains, locus YMR219W, strain ESC1, stronger effect = lower value 0.998 | S. cerevisiae deletion strains, locus YMR263W, strain SAP30, stronger effect = lower value 0.999 | S. cerevisiae deletion strains, locus YMR307W, strain GAS1, stronger effect = lower value 0.669 | S. cerevisiae deletion strains, locus YNL153C, strain GIM3, stronger effect = lower value 1 | S. cerevisiae deletion strains, locus YNL298W, strain CLA4 (second series), stronger effect = lower value 0.926 | S. cerevisiae deletion strains, locus YNL322C, strain KRE1, stronger effect = lower value 0.974 | S. cerevisiae deletion strains, locus YNR030W, strain Alg12, stronger effect = lower value 0.958 | S. cerevisiae deletion strains, locus YPL055C, strain LGE1, stronger effect = lower value 1.06 | S. cerevisiae deletion strains, locus YPL241C, strain CIN2, stronger effect = lower value 0.982 | S. cerevisiae deletion strains, locus YPR135W, strain CTF4, stronger effect = lower value 0.897
active: S. cerevisiae strains, strain wild type, stronger effect = lower value 0.902
